The panel holds about 83,000 compounds, 20% with a hit somewhere; the sample as a whole holds those more often.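 Method: cells in 96-well plates; compound added at one concentration; 48 h incubation; percent growth measured; values under 10 scored active.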 Calls of active or inactive are those of the source.
How the values were obtained:
Assay in all cases: NCI-60 one-dose screen, 48 h (100 = growth as untreated, 0 = no growth, -100 = all killed)
K-562 leukemia = conditions: 10 µM unless noted
MALME-3M melanoma = conditions: 10 µM unless noted
MDA-MB-231 breast = conditions: 10 µM unless noted
RXF 393 renal = conditions: 10 µM unless noted
SF-268 CNS = conditions: 10 µM unless noted
SF-295 CNS = conditions: 10 µM unless noted
SF-539 CNS = conditions: 10 µM unless noted
UACC-257 melanoma = conditions: 10 µM unless noted
HCT-15 colon = conditions: 10 µM unless noted
HT29 colon = conditions: 10 µM unless noted
SNB-75 CNS = conditions: 10 µM unless noted
SNB-19 CNS = conditions: 10 µM unless noted
U251 CNS = conditions: 10 µM unless noted
PC-3 prostate = conditions: 10 µM unless noted
SK-MEL-5 melanoma = conditions: 10 µM unless noted
UACC-62 melanoma = conditions: 10 µM unless noted
LOX IMVI melanoma = conditions: 10 µM
SK-MEL-28 melanoma = conditions: 10 µM unless noted
M14 melanoma = conditions: 10 µM unless noted
DU-145 prostate = conditions: 10 µM unless noted

Measured: growth

Cc1ccccc1CC(N)C(=O)O (stereo unspecified)
inactive: K-562 leukemia 115% | MALME-3M melanoma 116% | MDA-MB-231 breast 116% | RXF 393 renal 137% | SF-268 CNS 101% | SF-295 CNS 99.6% | SF-539 CNS 116% | UACC-257 melanoma 109% | HCT-15 colon 117% | HT29 colon 107% | SNB-75 CNS 91.4% | SNB-19 CNS 108% | U251 CNS 102% | PC-3 prostate 90.4% | SK-MEL-5 melanoma 117% | UACC-62 melanoma 103% | LOX IMVI melanoma 106% | SK-MEL-28 melanoma 115%

C=CCOc1ccc(Cl)cc1Cl
inactive: MALME-3M melanoma 113% | MDA-MB-231 breast 91.5% | RXF 393 renal 132% | SF-268 CNS 104% | SF-295 CNS 98.2% | SF-539 CNS 96.8% | UACC-257 melanoma 115% | HCT-15 colon 104% | HT29 colon 112% | SNB-75 CNS 90.3% | SNB-19 CNS 114% | U251 CNS 106% | PC-3 prostate 88.2% | SK-MEL-5 melanoma 108% | UACC-62 melanoma 92.7% | LOX IMVI melanoma 99.6% | SK-MEL-28 melanoma 115%
active: K-562 leukemia 5.12%

O=C1NC(=O)/C(=C\c2ccncc2)N1
inactive: K-562 leukemia 117% | MALME-3M melanoma 103% | MDA-MB-231 breast 99.1% | RXF 393 renal 102% | SF-268 CNS 97.6% | SF-295 CNS 104% | SF-539 CNS 92.7% | UACC-257 melanoma 97.7% | M14 melanoma 92.6% | HCT-15 colon 98.7% | HT29 colon 99.7% | SNB-75 CNS 92% | SNB-19 CNS 101% | U251 CNS 100% | PC-3 prostate 96.3% | SK-MEL-5 melanoma 97.2% | UACC-62 melanoma 95.8% | LOX IMVI melanoma 100% | SK-MEL-28 melanoma 101%

Cc1ccc[n+](CCC(N)=O)c1
inactive: DU-145 prostate 103% | MALME-3M melanoma 79.3% | MDA-MB-231 breast 92.3% | RXF 393 renal 106% | SF-268 CNS 97.6% | SF-295 CNS 93.5% | SF-539 CNS 87.3% | UACC-257 melanoma 103% | M14 melanoma 109% | HCT-15 colon 111% | HT29 colon 98.1% | SNB-75 CNS 87% | SNB-19 CNS 104% | U251 CNS 87.4% | SK-MEL-5 melanoma 102% | UACC-62 melanoma 101% | LOX IMVI melanoma 82% | SK-MEL-28 melanoma 99.9%

C/C(O)=C(/C=N/C(=S)Nc1ccccc1)C(=O)Nc1ccccc1C
inactive: K-562 leukemia 100% | MALME-3M melanoma 89.1% | MDA-MB-231 breast 99.7% | RXF 393 renal 104% | SF-268 CNS 97.9% | SF-295 CNS 105% | SF-539 CNS 101% | UACC-257 melanoma 91.2% | M14 melanoma 100% | HCT-15 colon 96.7% | HT29 colon 105% | SNB-75 CNS 92.4% | SNB-19 CNS 93.9% | U251 CNS 95.4% | PC-3 prostate 86.5% | SK-MEL-5 melanoma 93.9% | UACC-62 melanoma 79.4% | LOX IMVI melanoma 94.4% | SK-MEL-28 melanoma 110%

O=C(NCc1ccccc1)/C(=C/c1ccccc1)NC(=O)c1ccccc1
inactive: DU-145 prostate 111% | MDA-MB-231 breast 92.6% | RXF 393 renal 93.7% | SF-268 CNS 100% | SF-295 CNS 106% | SF-539 CNS 115% | UACC-257 melanoma 81.1% | M14 melanoma 101% | HCT-15 colon 106% | HT29 colon 92.9% | SNB-75 CNS 98.1% | SNB-19 CNS 97.1% | U251 CNS 93.4% | PC-3 prostate 88.5% | SK-MEL-5 melanoma 97.5% | UACC-62 melanoma 93.5% | LOX IMVI melanoma 98.3% | SK-MEL-28 melanoma 117%

O=C1C=C(c2ccccc2)C(O)(c2ccccc2)C1 (stereo unspecified)
inactive: K-562 leukemia 86.6% | MALME-3M melanoma 108% | MDA-MB-231 breast 92.5% | RXF 393 renal 115% | SF-268 CNS 103% | SF-295 CNS 94.1% | SF-539 CNS 104% | UACC-257 melanoma 97.7% | M14 melanoma 95.5% | HCT-15 colon 132% | HT29 colon 97.8% | SNB-75 CNS 77.6% | SNB-19 CNS 135% | U251 CNS 106% | PC-3 prostate 92.8% | SK-MEL-5 melanoma 106% | UACC-62 melanoma 92.3% | LOX IMVI melanoma 93.6% | SK-MEL-28 melanoma 108%

CCOP(=O)(NC(c1ccccc1)c1ccccc1)OCC
inactive: K-562 leukemia 114% | MALME-3M melanoma 89.7% | MDA-MB-231 breast 106% | RXF 393 renal 113% | SF-268 CNS 104% | SF-295 CNS 102% | SF-539 CNS 115% | UACC-257 melanoma 97.8% | HCT-15 colon 117% | SNB-75 CNS 88.7% | SNB-19 CNS 102% | U251 CNS 105% | PC-3 prostate 82.6% | SK-MEL-5 melanoma 105% | UACC-62 melanoma 114% | LOX IMVI melanoma 93.1% | SK-MEL-28 melanoma 106%

O=CNCCc1ccccc1
inactive: K-562 leukemia 89.9% | MALME-3M melanoma 130% | MDA-MB-231 breast 105% | RXF 393 renal 111% | SF-268 CNS 110% | SF-295 CNS 95.8% | SF-539 CNS 115% | UACC-257 melanoma 103% | M14 melanoma 102% | HCT-15 colon 109% | HT29 colon 98.3% | SNB-75 CNS 82.9% | SNB-19 CNS 98.4% | U251 CNS 99.4% | PC-3 prostate 91.4% | SK-MEL-5 melanoma 107% | UACC-62 melanoma 96.8% | LOX IMVI melanoma 109% | SK-MEL-28 melanoma 113%

C/C(O)=C(/C=N\C(=S)Nc1ccc(S(=O)(=O)Nc2nccs2)cc1)C(=O)Nc1ccccc1C
inactive: K-562 leukemia 93.7% | MALME-3M melanoma 108% | MDA-MB-231 breast 87% | RXF 393 renal 97.7% | SF-268 CNS 88.8% | SF-295 CNS 104% | SF-539 CNS 95.9% | UACC-257 melanoma 109% | M14 melanoma 100% | HCT-15 colon 102% | HT29 colon 116% | SNB-75 CNS 89% | SNB-19 CNS 92.7% | U251 CNS 84% | PC-3 prostate 84.9% | SK-MEL-5 melanoma 93% | UACC-62 melanoma 81.8% | LOX IMVI melanoma 92% | SK-MEL-28 melanoma 110%

CCOP(=O)(OCC)/C(=C\N1C(=O)CC(=O)NC1=S)C(=O)OC
inactive: K-562 leukemia 103% | MALME-3M melanoma 102% | MDA-MB-231 breast 93.6% | RXF 393 renal 103% | SF-268 CNS 101% | SF-295 CNS 102% | SF-539 CNS 109% | UACC-257 melanoma 101% | M14 melanoma 99.2% | HCT-15 colon 102% | HT29 colon 111% | SNB-75 CNS 90.2% | SNB-19 CNS 98.6% | U251 CNS 94.7% | PC-3 prostate 97.8% | SK-MEL-5 melanoma 99% | UACC-62 melanoma 98.6% | LOX IMVI melanoma 98.6% | SK-MEL-28 melanoma 107%

Oc1cc(O)c2c(c1)O[C@H](c1ccc(O)c(O)c1)[C@@H](O)C2
inactive: K-562 leukemia 104% | MALME-3M melanoma 103% | MDA-MB-231 breast 98.4% | RXF 393 renal 113% | SF-295 CNS 97.8% | SF-539 CNS 111% | UACC-257 melanoma 101% | HCT-15 colon 100% | HT29 colon 97.5% | SNB-75 CNS 83.6% | SNB-19 CNS 101% | U251 CNS 97.9% | PC-3 prostate 93.3% | SK-MEL-5 melanoma 104% | UACC-62 melanoma 106% | LOX IMVI melanoma 100% | SK-MEL-28 melanoma 110%

CC(=O)C1C(=O)C(=O)N(c2cccc([N+](=O)[O-])c2)C1=O (stereo unspecified)
inactive: K-562 leukemia 112% | MALME-3M melanoma 124% | MDA-MB-231 breast 107% | RXF 393 renal 110% | SF-268 CNS 109% | SF-295 CNS 107% | SF-539 CNS 108% | UACC-257 melanoma 97.4% | M14 melanoma 104% | HCT-15 colon 102% | HT29 colon 105% | SNB-75 CNS 93.9% | SNB-19 CNS 104% | PC-3 prostate 98.2% | SK-MEL-5 melanoma 107% | UACC-62 melanoma 100% | LOX IMVI melanoma 105% | SK-MEL-28 melanoma 107%

Cc1cccc(C)c1NC(=S)/N=C\c1c(O)[nH]c(=O)[nH]c1=O
inactive: DU-145 prostate 111% | MDA-MB-231 breast 96.6% | RXF 393 renal 108% | SF-268 CNS 98% | SF-295 CNS 97.9% | SF-539 CNS 112% | UACC-257 melanoma 81.8% | M14 melanoma 98.4% | HCT-15 colon 107% | HT29 colon 95.7% | SNB-75 CNS 85.1% | SNB-19 CNS 103% | U251 CNS 96.8% | PC-3 prostate 96% | SK-MEL-5 melanoma 96.3% | UACC-62 melanoma 90.9% | LOX IMVI melanoma 98.2% | SK-MEL-28 melanoma 111%

Cc1c(Cl)cccc1N=C=S
inactive: DU-145 prostate 112% | MALME-3M melanoma 99% | MDA-MB-231 breast 130% | RXF 393 renal 91.9% | SF-268 CNS 107% | SF-295 CNS 93.9% | SF-539 CNS 90.2% | UACC-257 melanoma 92.7% | M14 melanoma 90.6% | HCT-15 colon 107% | HT29 colon 104% | SNB-75 CNS 70.6% | SNB-19 CNS 93.5% | U251 CNS 106% | PC-3 prostate 89.6% | UACC-62 melanoma 97.4% | LOX IMVI melanoma 103% | SK-MEL-28 melanoma 132%

C(=C\c1ccncc1)/c1ccncc1
inactive: DU-145 prostate 145% | MALME-3M melanoma 87.1% | MDA-MB-231 breast 110% | SF-268 CNS 146% | SF-295 CNS 107% | SF-539 CNS 104% | UACC-257 melanoma 108% | M14 melanoma 105% | HCT-15 colon 96.3% | HT29 colon 99% | SNB-75 CNS 89.6% | SNB-19 CNS 94.5% | U251 CNS 97.1% | SK-MEL-5 melanoma 101% | UACC-62 melanoma 90.1% | LOX IMVI melanoma 94.2% | SK-MEL-28 melanoma 104%

— PubChem BioAssay (NCI)
